What all share (assay): DAPPL (digital affinity profiling via proximity ligation, sequencing); 10 mM Tris-HCl pH 7.5, 50 mM NaCl, 1 mM DTT, 4% glycerol, room temperature, 30 min; GST-TFs on glutathione beads, 16-mer random dsDNA library, 0.1% formaldehyde crosslink after washing; high values mean tight binding
Common to all, as to conditions: protein: recombinant; tags: N-terminal GST; dsDNA, one strand shown

Experiment [1] has as its target T1, FLI1 (Homo sapiens, UniProt Q01543 1-452).
T1 sequence: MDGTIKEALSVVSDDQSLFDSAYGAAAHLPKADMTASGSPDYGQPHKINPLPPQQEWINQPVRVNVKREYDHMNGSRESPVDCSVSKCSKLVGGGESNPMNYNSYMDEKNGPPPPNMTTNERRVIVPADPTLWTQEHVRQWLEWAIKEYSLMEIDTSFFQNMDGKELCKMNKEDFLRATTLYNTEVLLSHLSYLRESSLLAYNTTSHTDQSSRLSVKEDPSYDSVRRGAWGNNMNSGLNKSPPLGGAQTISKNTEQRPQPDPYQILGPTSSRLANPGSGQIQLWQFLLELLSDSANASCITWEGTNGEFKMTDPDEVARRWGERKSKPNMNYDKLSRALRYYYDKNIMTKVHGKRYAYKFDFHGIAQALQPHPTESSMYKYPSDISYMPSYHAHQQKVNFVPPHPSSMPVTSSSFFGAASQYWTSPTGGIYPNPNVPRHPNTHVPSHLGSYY
Put shortly: (§1)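 Binding signal is defined as a hexamer's read frequency for one factor over its frequency for the tag-only sample. To obtain reads, GST-fused human transcription factors were expressed in yeast, captured on glutathione beads, barcoded with DNA and pooled with that sample. Pools met 200 nmole of a 16-mer random double-stranded DNA library in Tris/NaCl/DTT/glycerol buffer for 30 min at room temperature before washing, 0.1% formaldehyde crosslinking, proximity ligation (BsaI/T4 ligase, 1 h, 37 °C), PCR and Illumina NextSeq500 sequencing.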

Experiment [2] deals with T2, ELK1 (Homo sapiens, UniProt P19419 1-428).
T2 sequence: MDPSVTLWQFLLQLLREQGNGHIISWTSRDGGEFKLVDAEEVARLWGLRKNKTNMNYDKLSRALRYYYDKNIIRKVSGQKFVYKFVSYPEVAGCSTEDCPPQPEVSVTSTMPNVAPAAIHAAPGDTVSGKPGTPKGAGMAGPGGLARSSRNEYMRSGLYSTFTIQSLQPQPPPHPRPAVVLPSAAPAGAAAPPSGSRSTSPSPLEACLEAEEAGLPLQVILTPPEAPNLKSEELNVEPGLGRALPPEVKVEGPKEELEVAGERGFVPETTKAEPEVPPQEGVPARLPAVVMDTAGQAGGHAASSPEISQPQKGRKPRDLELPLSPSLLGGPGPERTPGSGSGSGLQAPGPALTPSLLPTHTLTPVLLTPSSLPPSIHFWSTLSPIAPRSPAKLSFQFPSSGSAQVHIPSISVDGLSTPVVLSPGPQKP
Put shortly:
as §1

Experiment [3] has as its target T3, GABPA (Homo sapiens, UniProt Q06546 1-454).
T3 sequence: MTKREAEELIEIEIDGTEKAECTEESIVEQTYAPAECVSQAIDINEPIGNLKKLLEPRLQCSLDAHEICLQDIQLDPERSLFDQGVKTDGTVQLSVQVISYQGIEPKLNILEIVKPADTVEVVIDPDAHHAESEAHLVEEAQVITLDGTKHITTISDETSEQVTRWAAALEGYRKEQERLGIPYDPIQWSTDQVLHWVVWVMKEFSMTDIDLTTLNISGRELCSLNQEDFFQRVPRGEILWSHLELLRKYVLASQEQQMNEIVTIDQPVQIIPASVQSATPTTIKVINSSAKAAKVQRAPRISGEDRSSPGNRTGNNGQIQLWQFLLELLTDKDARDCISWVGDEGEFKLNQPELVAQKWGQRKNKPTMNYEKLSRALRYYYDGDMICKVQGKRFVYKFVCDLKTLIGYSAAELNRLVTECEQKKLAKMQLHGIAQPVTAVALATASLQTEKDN
The essentials: as §1

For experiment [4], the target named is T4, ERG (Homo sapiens, UniProt P11308 1-479).
T4 sequence: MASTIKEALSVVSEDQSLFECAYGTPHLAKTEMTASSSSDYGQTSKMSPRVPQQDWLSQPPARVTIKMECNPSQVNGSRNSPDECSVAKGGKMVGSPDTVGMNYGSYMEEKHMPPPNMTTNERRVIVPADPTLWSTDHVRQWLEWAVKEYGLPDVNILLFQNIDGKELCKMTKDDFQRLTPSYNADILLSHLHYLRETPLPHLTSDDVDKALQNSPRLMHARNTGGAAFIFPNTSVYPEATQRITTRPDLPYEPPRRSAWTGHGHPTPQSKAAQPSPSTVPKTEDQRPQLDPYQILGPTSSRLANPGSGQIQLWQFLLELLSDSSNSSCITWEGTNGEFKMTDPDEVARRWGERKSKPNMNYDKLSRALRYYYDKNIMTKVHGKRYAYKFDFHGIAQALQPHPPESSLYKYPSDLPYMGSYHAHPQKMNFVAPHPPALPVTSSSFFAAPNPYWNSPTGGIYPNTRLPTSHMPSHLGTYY
Put shortly:
as §1

The target in experiment [5] is ELF1 (Homo sapiens, UniProt P32519 1-619). Put shortly: as §1
ELF1, sequence (P32519 whole entry): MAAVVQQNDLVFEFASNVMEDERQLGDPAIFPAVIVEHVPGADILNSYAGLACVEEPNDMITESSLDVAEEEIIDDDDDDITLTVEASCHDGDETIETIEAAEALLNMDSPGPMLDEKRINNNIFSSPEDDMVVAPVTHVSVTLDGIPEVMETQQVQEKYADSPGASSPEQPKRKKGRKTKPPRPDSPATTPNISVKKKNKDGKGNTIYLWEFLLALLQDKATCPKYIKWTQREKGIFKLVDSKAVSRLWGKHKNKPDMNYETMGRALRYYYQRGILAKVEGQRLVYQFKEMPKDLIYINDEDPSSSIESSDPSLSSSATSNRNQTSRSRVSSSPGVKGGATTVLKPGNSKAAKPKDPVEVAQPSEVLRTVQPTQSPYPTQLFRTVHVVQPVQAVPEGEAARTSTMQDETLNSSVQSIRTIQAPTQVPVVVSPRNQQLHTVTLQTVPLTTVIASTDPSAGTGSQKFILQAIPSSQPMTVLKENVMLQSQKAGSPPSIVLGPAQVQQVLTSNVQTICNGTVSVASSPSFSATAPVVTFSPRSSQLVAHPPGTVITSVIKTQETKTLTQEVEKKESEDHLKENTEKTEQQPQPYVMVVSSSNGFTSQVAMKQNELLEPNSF
In experiment [6] the target is T5, EHF (Homo sapiens, UniProt Q9NZC4 1-300).
T5 sequence: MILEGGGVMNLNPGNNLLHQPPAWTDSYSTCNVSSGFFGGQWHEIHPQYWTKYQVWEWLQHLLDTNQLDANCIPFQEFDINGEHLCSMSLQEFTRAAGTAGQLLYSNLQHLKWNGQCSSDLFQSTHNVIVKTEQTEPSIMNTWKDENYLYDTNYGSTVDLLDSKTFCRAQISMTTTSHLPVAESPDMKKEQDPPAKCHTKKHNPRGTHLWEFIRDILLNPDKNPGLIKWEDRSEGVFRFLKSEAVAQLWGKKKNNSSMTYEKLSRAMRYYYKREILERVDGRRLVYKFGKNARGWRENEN
Put shortly:
as §1

Experiment [7] concerns the target SPI1 (Homo sapiens, UniProt P17947 1-270). The essentials:
as §1

Experiment [8] deals with SPIB (Homo sapiens, UniProt Q01892 1-262). The essentials:
as §1

For experiment [9], the target named is T6, ELK3 (Homo sapiens, UniProt P41970 1-407).
T6 sequence: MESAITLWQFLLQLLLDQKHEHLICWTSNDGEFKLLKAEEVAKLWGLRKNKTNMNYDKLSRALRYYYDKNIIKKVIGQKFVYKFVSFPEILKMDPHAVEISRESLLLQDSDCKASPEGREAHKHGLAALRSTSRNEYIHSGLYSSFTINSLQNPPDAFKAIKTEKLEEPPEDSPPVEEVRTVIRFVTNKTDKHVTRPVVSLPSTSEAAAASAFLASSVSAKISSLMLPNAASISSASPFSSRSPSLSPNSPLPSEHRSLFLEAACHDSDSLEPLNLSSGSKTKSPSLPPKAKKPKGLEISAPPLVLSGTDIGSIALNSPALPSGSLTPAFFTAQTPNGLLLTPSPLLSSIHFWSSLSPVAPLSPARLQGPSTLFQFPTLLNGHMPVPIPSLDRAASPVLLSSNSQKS
Put shortly: as §1

SPIB, sequence (Q01892 whole entry): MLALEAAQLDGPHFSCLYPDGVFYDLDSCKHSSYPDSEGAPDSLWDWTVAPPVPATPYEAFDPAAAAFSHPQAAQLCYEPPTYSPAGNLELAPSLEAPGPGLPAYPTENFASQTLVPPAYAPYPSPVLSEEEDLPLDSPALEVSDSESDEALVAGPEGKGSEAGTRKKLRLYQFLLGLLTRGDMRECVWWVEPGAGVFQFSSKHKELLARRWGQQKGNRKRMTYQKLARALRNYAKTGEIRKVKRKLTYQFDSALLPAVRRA

AAACCA: the binding signal in experiment [1] is 1.13 fold enrichment (6-mer frequency, TF over GST control); in experiment [2], 1.11 fold enrichment (6-mer frequency, TF over GST control); in [3] it was 1.14 fold enrichment (6-mer frequency, TF over GST control); in experiment [4] it was 1.19 fold enrichment (6-mer frequency, TF over GST control); in [5] it was 1.18 fold enrichment (6-mer frequency, TF over GST control); in [6], 1.17 fold enrichment (6-mer frequency, TF over GST control). Also, the binding signal in experiment [7] was 1.07 fold enrichment (6-mer frequency, TF over GST control); in experiment [8], 1.16 fold enrichment (6-mer frequency, TF over GST control); in experiment [9], 1.18 fold enrichment (6-mer frequency, TF over GST control).
As for TTCCTG, the binding signal in experiment [1] is 2.3 fold enrichment (6-mer frequency, TF over GST control); in experiment [2], 2.3 fold enrichment (6-mer frequency, TF over GST control); in experiment [3], 2.17 fold enrichment (6-mer frequency, TF over GST control); in [4], 2.59 fold enrichment (6-mer frequency, TF over GST control); in experiment [5] it was 2.22 fold enrichment (6-mer frequency, TF over GST control); in experiment [6], 2.23 fold enrichment (6-mer frequency, TF over GST control). Further, the binding signal is 2.64 fold enrichment (6-mer frequency, TF over GST control) in experiment [7]; 2.36 fold enrichment (6-mer frequency, TF over GST control) in experiment [8]; 2.28 fold enrichment (6-mer frequency, TF over GST control) in experiment [9].
In the case of TATCTC, the binding signal was 1.19 fold enrichment (6-mer frequency, TF over GST control) in experiment [1]; 1.32 fold enrichment (6-mer frequency, TF over GST control) in experiment [2]; 1.39 fold enrichment (6-mer frequency, TF over GST control) in experiment [3]; 1.18 fold enrichment (6-mer frequency, TF over GST control) in [4]; 1.29 fold enrichment (6-mer frequency, TF over GST control) in experiment [5]; 1.35 fold enrichment (6-mer frequency, TF over GST control) in experiment [6]. Moreover, the binding signal is 1.15 fold enrichment (6-mer frequency, TF over GST control) in experiment [7]; 1.38 fold enrichment (6-mer frequency, TF over GST control) in experiment [8]; 1.25 fold enrichment (6-mer frequency, TF over GST control) in [9].
ATAAAT: the binding signal was 1.14 fold enrichment (6-mer frequency, TF over GST control) in experiment [1]; 1.15 fold enrichment (6-mer frequency, TF over GST control) in experiment [2]; 1.15 fold enrichment (6-mer frequency, TF over GST control) in experiment [3]; 1.15 fold enrichment (6-mer frequency, TF over GST control) in experiment [4]; 1.15 fold enrichment (6-mer frequency, TF over GST control) in experiment [5]; 1.14 fold enrichment (6-mer frequency, TF over GST control) in [6]. Also, the binding signal in experiment [7] was 1.2 fold enrichment (6-mer frequency, TF over GST control); in experiment [8], 1.23 fold enrichment (6-mer frequency, TF over GST control); in [9] it was 1.22 fold enrichment (6-mer frequency, TF over GST control).
As for ATCTGC, the binding signal in [1] was 1.3 fold enrichment (6-mer frequency, TF over GST control); in [2], 1.28 fold enrichment (6-mer frequency, TF over GST control); in experiment [3] it was 1.47 fold enrichment (6-mer frequency, TF over GST control); in experiment [4], 1.37 fold enrichment (6-mer frequency, TF over GST control); in experiment [5], 1.45 fold enrichment (6-mer frequency, TF over GST control); in experiment [6], 1.34 fold enrichment (6-mer frequency, TF over GST control). Moreover, the binding signal is 1.44 fold enrichment (6-mer frequency, TF over GST control) in [7]; 1.41 fold enrichment (6-mer frequency, TF over GST control) in [8]; 1.34 fold enrichment (6-mer frequency, TF over GST control) in [9].
Consider TATTCT, for which the binding signal in experiment [1] was 1.45 fold enrichment (6-mer frequency, TF over GST control); in [2], 1.28 fold enrichment (6-mer frequency, TF over GST control); in experiment [3], 1.43 fold enrichment (6-mer frequency, TF over GST control); in experiment [4], 1.31 fold enrichment (6-mer frequency, TF over GST control); in [5], 1.33 fold enrichment (6-mer frequency, TF over GST control); in [6] it was 1.39 fold enrichment (6-mer frequency, TF over GST control). Also, the binding signal is 1.31 fold enrichment (6-mer frequency, TF over GST control) in experiment [7]; 1.19 fold enrichment (6-mer frequency, TF over GST control) in experiment [8]; 1.33 fold enrichment (6-mer frequency, TF over GST control) in [9].
As for CGAACC, the binding signal in [1] is 1.1 fold enrichment (6-mer frequency, TF over GST control); in [2], 1.29 fold enrichment (6-mer frequency, TF over GST control); in experiment [3], 1.22 fold enrichment (6-mer frequency, TF over GST control); in experiment [4], 1.15 fold enrichment (6-mer frequency, TF over GST control); in [5], 1.23 fold enrichment (6-mer frequency, TF over GST control); in [6], 1.19 fold enrichment (6-mer frequency, TF over GST control). Moreover, the binding signal in experiment [7] is 1.17 fold enrichment (6-mer frequency, TF over GST control); in experiment [8], 1.13 fold enrichment (6-mer frequency, TF over GST control); in experiment [9], 1.21 fold enrichment (6-mer frequency, TF over GST control).
For TTTGCA, the binding signal is 1.27 fold enrichment (6-mer frequency, TF over GST control) in [1]; 1.33 fold enrichment (6-mer frequency, TF over GST control) in experiment [2]; 1.34 fold enrichment (6-mer frequency, TF over GST control) in experiment [3]; 1.29 fold enrichment (6-mer frequency, TF over GST control) in experiment [4]; 1.32 fold enrichment (6-mer frequency, TF over GST control) in [5]; 1.19 fold enrichment (6-mer frequency, TF over GST control) in [6]. The binding signal in experiment [7] was 1.22 fold enrichment (6-mer frequency, TF over GST control); in experiment [8] it was 1.29 fold enrichment (6-mer frequency, TF over GST control); in experiment [9], 1.32 fold enrichment (6-mer frequency, TF over GST control).

The values above are taken from PMC7862700, “An all-to-all approach to the identification of sequence-specific readers for epigenetic DNA modifications on cytosine”.
